Molecular target: Estrogen receptor (Homo sapiens) (UniProt P03372)
Experiment: ERalpha ligand binders by competition, primary screen, cell-based, Cos7 ERalpha-GFP, flow cytometry (AID 1211);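 also: 0% = DMSO vehicle wells and 100% = no E2-Alexa633 signal left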
Settings: fluorescent ligand competition, at 10 µM, active compounds read high; call rule not given here

Estrogen receptor (Homo sapiens), sequence (P03372 whole entry, looked up): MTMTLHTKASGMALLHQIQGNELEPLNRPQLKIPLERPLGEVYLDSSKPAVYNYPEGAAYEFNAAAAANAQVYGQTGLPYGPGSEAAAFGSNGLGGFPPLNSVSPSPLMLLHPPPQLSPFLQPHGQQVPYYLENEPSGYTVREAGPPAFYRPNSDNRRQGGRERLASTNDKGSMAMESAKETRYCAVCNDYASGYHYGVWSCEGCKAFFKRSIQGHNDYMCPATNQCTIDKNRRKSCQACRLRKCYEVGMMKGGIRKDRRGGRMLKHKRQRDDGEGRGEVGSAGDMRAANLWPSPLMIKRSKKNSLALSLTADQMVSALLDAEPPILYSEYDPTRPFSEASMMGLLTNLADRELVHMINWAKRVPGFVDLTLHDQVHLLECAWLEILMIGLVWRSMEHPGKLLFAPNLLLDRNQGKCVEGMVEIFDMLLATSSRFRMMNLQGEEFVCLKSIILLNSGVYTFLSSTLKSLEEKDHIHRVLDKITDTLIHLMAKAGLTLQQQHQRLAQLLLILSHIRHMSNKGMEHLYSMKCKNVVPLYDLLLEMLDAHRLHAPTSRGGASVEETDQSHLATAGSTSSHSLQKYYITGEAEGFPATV

Inhibition of ligand binding, inactive:
CCOC(=O)N1CCc2[nH]c3ccc(C)cc3c2C1 6%
O=c1oc2cc(O)c(Cl)cc2c2c1CCCC2 0%
CCCc1c(C(=O)OCC)[nH]c2c1C(=O)CC(c1ccccc1)C2 (configuration not stated) 27%
CCCCOc1cc(OCCCC)c2c3c(c(=O)oc2c1)CCCC3 19%
COc1ccc(Oc2ccc3c(c2)c2c4n3CCNC4CCC2)cc1 (configuration not stated) 0%
Cc1sc2ncnc(SCC(=O)NC(=O)NCc3ccco3)c2c1C 19%
C=C1C2C[C@H](O)C(C)(C)[C@@]2(O)[C@H](O)C[C@]23C[C@@](C)(O)[C@H](CC[C@H]12)[C@H]3O (some centres not stated) 30%
CCCCc1cc2c(=O)c(-c3ccccn3)coc2cc1O 1%
COc1cccc(-c2cc(C(=O)Nc3cc(C)nn3-c3ccccc3)no2)c1 30%
O=C(CSc1nnc(-c2ccc(O)cc2)n1Cc1ccccc1)NNC(=O)c1ccc(Br)cc1 48%
CC(C)COc1ccc2c(c1)c1c3n2CCNC3CCC1 (configuration not stated) 22%
COC(=O)c1ccc(C2Nc3ccc(/C(C)=N/NC(=O)C(OC)c4ccccc4)cc3C3C=CCC32)cc1 (configuration not stated) 0%
CC1(C)C=C(c2ccc(O)cc2)CC(C)(C)N1 8%
COc1cccc(NS(=O)(=O)c2ccc3c(c2)C2C=CCC2C(c2ccc(C(=O)O)cc2)N3)c1 (configuration not stated) 37%
COc1cccc(C2Nc3c(F)cc(Br)cc3C3C=CCC32)c1OC (configuration not stated) 60%
CC(=O)N1c2ccc3ccccc3c2C2C=CCC2C1c1ccc(Br)cc1 (configuration not stated) 48%
COc1cc(NC(=O)c2cccs2)c(C(=O)OCC(=O)NC(=O)NCc2ccccc2)cc1OC 24%
O=C(COC(=O)C1CC2C=CC1C2)NCc1ccco1 (configuration not stated) 16%
C=CCSC1=N/C(=C\C=C\c2ccco2)C(=O)S1 0%
COc1ccc(-c2nnc(SCC(=O)c3cc(C)n(Cc4cccs4)c3C)o2)cc1 35%
CC(=O)c1ccc2c(c1)C1C=CCC1C(c1ccncc1)N2 (configuration not stated) 9%
COc1ccc(CCn2c(SCC(=O)Nc3cc(C)on3)nc3ccsc3c2=O)cc1OC 33%

From PubChem BioAssay AID1211 (NMMLSC, 2008)
